Screening data (PubChem)
ugtP null kill – growth inhibition of ugtP-null S. aureus, primary screen, RN4220 ugtP deletion, OD600 | 16 h | growth inhibition, % (concentration not given with the values) | 330,000 compounds, 0.54% hits | AID 1259309, 2017; in the data active means growth inhibition above about 68%;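 further: plate controls were untreated wells for no effect and antibiotic for full effect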
Mtb betalactam – beta-lactam sensitization of Mtb H37Rv, H37Rv | M. tuberculosis H37Rv growth with meropenem, percent inhibition | inhibition, % at 25 µM | 330,000 compounds, 0.27% hits; call rule not given here;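 further: growth measured after seven days incubation then overnight dye step; 0% = bacteria only wells and 100% = bacteria with antibiotic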
CCHFV vOTU inh – CCHFV vOTU protease inhibitors, primary screen, biochemical, Pep-AMC substrate, fluorescence; AID 651958, 2012; 370,000 compounds, 0.55% hits; Crimean-Congo hemorrhagic fever virus L polyprotein viral ovarian tumor (vOTU) protease …; inhibition, % at 11.5 µM; in the data active means inhibition above about 30%; further: 0% = vehicle wells with enzyme and 100% = no enzyme wells
SARS 3CLpro inh – SARS-CoV 3CLpro protease inhibitors, primary screen, biochemical, quenched FRET; Replicase polyprotein 1ab (Severe acute respiratory syndrome coronavirus), P0C6X7; recombinant SARS-CoV 3CLpro, quenched FRET peptide cleavage; inhibition, % at 6 µM; 290,000 compounds, 0.14% hits; in the data active means inhibition above about 12%
MazF activator – activators of E. coli MazEF toxin-antitoxin RNase, primary screen, biochemical, fluorescence, uHTS; Endoribonuclease toxin MazF (Escherichia coli (strain K12)), P0AE70; FAM/BHQ RNA-DNA oligo cleavage fluorescence, 5 h; activation, % at 20 µM; 350,000 compounds, 0.32% hits; AID 504720, 2011; in the data active means activation above about 50%
Target sequence (P0AE70 whole entry, looked up): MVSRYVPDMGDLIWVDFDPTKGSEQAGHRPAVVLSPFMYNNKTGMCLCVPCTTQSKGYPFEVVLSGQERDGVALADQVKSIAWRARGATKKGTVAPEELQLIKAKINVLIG
Sa RN4220 lethal – growth inhibition of S. aureus RN4220, primary screen, OD600; inhibition, % (test concentration not listed); 16 h; AID 1259311, 2017; 330,000 compounds, 0.33% hits; in the data active means inhibition above about 85%;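 further: plate controls were untreated cells for no effect and reference antibiotic for full effect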
* marks the source's active call; other numbers are inactive results; i = inactive; ? = inconclusive; · = no result shown; + = active, no number; ! = not active in a repeat. Only some compounds are listed: those with a hit (about 1.3% of all), similar ones and a draw of the others.

SMILES | ugtP null kill | Mtb betalactam | CCHFV vOTU inh | SARS 3CLpro inh | MazF activator | Sa RN4220 lethal
O=C(Nc1cccnc1)C(N=Nc1cccnc1)=C(O)c1ccccc1 | -21 | · | · | · | · | 12
CC1CN(c2nc3ccccc3cc2-c2ccccc2)CC(C)O1 (configuration not stated) | 91* | -2 | 10 | 2 | 0 | -7
COc1ccc2c(c1)C(=NO)c1cc(OC)ccc1-2 | 100* | -2 | 12 | 4 | 11 | -3
CC1c2cccc(O)c2C(=O)C2C(=O)C3(O)C(=O)C(C(N)=O)C(=O)C(N(C)C)C3C(O)C21 (configuration not stated) | 99* | · | · | · | · | 93*
C=CCn1c(=O)c(C(=O)Nc2cccnc2)c(O)c2ccccc21 | 61 | 1 | 17 | 2 | 4 | 99*
Cc1ccc(NC(=O)C2CCCN(S(=O)(=O)c3ccc4[nH]c(=O)ccc4c3)C2)cc1C (configuration not stated) | 11 | ? | 10 | 0 | 7 | 8
Cc1nc2ccccn2c1C(=O)NN=Cc1ccc([N+](=O)[O-])o1 | 82 | · | · | · | · | 98*
N#CC(C#N)=c1ccc2c(c1)N1C3=C(CCCC3)CC3CCCCC31N=2 (configuration not stated) | 92* | 101 | 7 | 2 | 11 | 91*
COc1cc([N+](=O)[O-])c(OC)cc1Nc1ccccc1C(=O)O | · | · | 15 | · | · | ·
COc1cc2c(cc1OC)/C(=C/C(C)=O)OC2 | · | · | 5 | · | · | ·
O=c1cc(O)c(-c2ccc(Cl)cc2)c(Cl)[nH]1 | 0 | 0 | 6 | 0 | 6 | 3
CC(C(O)c1ccccc1)N(C)C(=O)C(N)Cc1ccccc1 (configuration not stated) | 4 | · | · | · | · | 4
NC(Cc1ccc([N+](=O)[O-])cc1)=NOC(=O)COc1ccccc1Cl | 2 | · | · | · | · | 2
CN(C(=O)c1cccc(Nc2ccc(-c3ccc4c(c3)OCCO4)nn2)c1)C1CCCCC1 | 99* | 88 | 5 | -1 | 3 | 88*
C[C@@H]1CN(c2c(F)c(F)c3c(=O)c(C(=O)O)cn(C4CC4)c3c2F)C[C@H](C)N1 | 97* | · | -6 | -4 | 7 | 96*
CCCCCn1c(=O)c(C(=O)Nc2ccccc2Cl)c(O)c2ccccc21 | 23 | -4 | 0 | -7 | 7 | 5
COc1ccccc1NS(=O)(=O)c1cccc(C(=O)NN=Cc2ccc([N+](=O)[O-])o2)c1 | 99* | · | · | · | · | 98*
CCOC1OC(C(=O)NCc2ccccc2)=CC(c2csc3ccccc23)C1CCCO (configuration not stated) | -8 | · | · | · | · | 6
COc1cc(C=NNC(=O)CNC(=O)c2ccccc2)ccc1OC(=O)c1cccs1 | -5 | · | · | · | · | -1
CCOC(=O)CN1C=C(c2ccc3ccccc3n2)C(C[N+](=O)[O-])c2ccccc21 (configuration not stated) | -13 | -8 | · | -4 | 233* | -13
O=C(NC1CCCCC1)C(C1CC1)N1CCc2ccccc2C1 (configuration not stated) | · | · | -3 | · | · | ·
O=C(NN=Cc1ccc(OCc2cnc(Cl)s2)cc1)c1ccncc1 | 8 | · | · | · | · | 5
CCc1cc(C(=O)OC)c(NC(=O)CC2Nc3cc(C)c(C)cc3NC2=O)s1 (configuration not stated) | 8 | -3 | 8 | -2 | 153* | 2
CC(=O)c1ccc(N2CCN(C(=O)c3cc4c(C)nc5ccccc5c4o3)CC2)cc1 | -6 | 15 | -9 | -2 | 56* | 6
Cc1nc2ccccn2c1C(=O)N/N=C/c1ccc([N+](=O)[O-])o1 | · | 99 | 13 | -1 | 3 | ·
SMILES | ugtP null kill | Mtb betalactam | CCHFV vOTU inh | SARS 3CLpro inh | MazF activator | Sa RN4220 lethal
O=C(c1cncc(Br)c1)N1CCN(S(=O)(=O)c2ccccc2)CC1 | 2 | 1 | -7 | 3 | 13 | 2
CCOC(=O)Cc1csc(NN=Cc2ccccc2)n1 | -2 | · | · | · | · | 2
O=C(Nc1ccccc1)c1ccc(NCCN2C(=O)CCC2=O)c([N+](=O)[O-])c1 | 7 | 3 | 5 | 0 | 51* | 6
CCOc1cccc(C(=O)NC(=S)Nc2ccc(N3CCN(CC)CC3)cc2)c1 | 94* | -10 | -6 | 0 | 0 | 2
COc1cc(-c2nc3ccc4ccccc4c3c3c2CCC3)ccc1O | 101* | ? | 4 | -9 | 5 | 99*
NC(=O)c1c(NC(=O)c2ccccc2)sc2c1CCN(Cc1ccccc1)C2 | -4 | 1 | -2 | 1 | 116* | -7
CC(OC(=O)c1ccccc1C(=O)N(C)c1ccccc1)C(=O)Nc1ccc(C(N)=O)cc1 (configuration not stated) | 0 | 1 | -1 | · | 8 | 8
O=[N+]([O-])c1ccc(O)c(-c2nc(-c3ccccc3)c(-c3cccs3)[nH]2)c1 | 85* | 91 | 3 | 1 | -3 | 87*
CCn1cc(C(=O)O)c(=O)c2cc(F)c(N3CCN(C)CC3)cc21 | 100* | 100 | -8 | 2 | 4 | 99*
CC1CN(C(C)CO)C(=O)c2cccc(NS(=O)(=O)c3ccccc3)c2OC1CN(C)CC1CC1 (configuration not stated) | 1 | · | · | · | · | 3
CC(=O)c1cccc(NC(=O)c2ccc([N+](=O)[O-])o2)c1 | 91* | 100 | 0 | · | 4 | 43
NC1=NCC(Cc2ccc(O)cc2)N1CCc1cccc2ccccc12 (configuration not stated) | 100*! | · | · | · | · | 76
COC(=O)c1c(NS(=O)(=O)c2ccc3ccccc3c2)sc2c1CCCC2 | 78 | 39 | 16 | -1 | -3 | 87*
O=C(CNC(=O)c1ccc(S(=O)(=O)N2CCCC2)cc1)N/N=C/c1ccc(Cl)cc1Cl | · | 5 | 10 | 1 | 74* | ·
CC(C)/C=C1\CC/C(=C\c2ccc(N(C)C)cc2)C1=O | 7 | 9 | -11 | -2 | 419* | 6
CCCCN1C(=N)N([C@@H](C)CN2CCC[C@H]2CN2C(N)=NC[C@@H]2Cc2ccccc2)C[C@H]1[C@H](C)CC | · | 13 | 12 | · | 13 | ·
